Hits are enriched below; roughly 6.1% of the tested compounds scored in any of these assays.
TGFb inhibitor: TGF-b pathway inhibition. actives 1.2% (n = 410,000). HepG2 CAGA-GFP TGF-b/SMAD3 reporter, GFP fluorescence, 18 h; TGF-beta stimulated, 500 pg/mL final. Potency, µM (top dose mostly 46.1 µM), for the others: at the top dose activity, negative = inhibition, hits mostly inhibitors; note: % is set by controls: 0 for no effect and ±100 for the full control effect; nearly all actives have a fitted effect of over 65% in size
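Inhibition was scored as loss of TGF-beta-induced (500 pg/mL final, 18 hours, 37 degrees C) GFP in HEPG2 cells carrying a CAGA-GFP reporter, in DMEM with 1% FBS. Well GFP was summed per cell; Activity was normalised to unstimulated and stimulated DMSO wells, then concentration-response fitting.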
VP16 counter: inhibits Gal4-VP16 luciferase reporter, ROR gamma counter-screen | Drosophila S2 Gal4-VP16 UAS-luciferase, luminescence, 20 h | Potency, µM (titrated, usually from 53.6 µM), inactives show at the top dose activity, negative = inhibition, hits mostly inhibitors | actives 3.5% (n = 310,000) | AID 2546;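 note: Gal4-VP16 expression switched on by copper sulfate through the metallothionein promoter; % is set by controls: 0 for no effect and ±100 for the full control effect; nearly all actives have a fitted effect of over 50% in size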
ATXN2 expr inh: inhibitors of ATXN2 expression. AID 1745845. actives 0.72% (n = 360,000). Potency, µM (series often up to 57 µM), for inactives: at the highest dose activity change, negative = inhibition, hits mostly inhibitors. HEK-293 ATXN2-luciferase reporter, luminescence, 24 h; note: % is set by controls: 0 for no effect and ±100 for the full control effect; nearly all actives have a fitted effect of over 55% in size
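qHTS (up to 57 uM final) was run with 24 h compound exposure of reporter cells at 37 °C. Each well was multiplexed: SteadyGlo luminescence measured ATXN2-luciferase expression after a fluorogenic Gly-Phe-AFC viability readout (25 uM final).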
RORgamma inh: ROR gamma (mouse) transcription inhibition; actives 5.4% (n = 310,000); Potency, µM (top dose mostly 53.6 µM), inactives show top-dose activity change, negative = inhibition, hits mostly inhibitors; P51450; Drosophila S2 Gal4-RORgamma UAS-luciferase reporter, 20 h; note: % is set by controls: 0 for no effect and ±100 for the full control effect; nearly all actives have a fitted effect of over 60% in size
Target sequence (P51450 whole entry, looked up, the tested form may be a part): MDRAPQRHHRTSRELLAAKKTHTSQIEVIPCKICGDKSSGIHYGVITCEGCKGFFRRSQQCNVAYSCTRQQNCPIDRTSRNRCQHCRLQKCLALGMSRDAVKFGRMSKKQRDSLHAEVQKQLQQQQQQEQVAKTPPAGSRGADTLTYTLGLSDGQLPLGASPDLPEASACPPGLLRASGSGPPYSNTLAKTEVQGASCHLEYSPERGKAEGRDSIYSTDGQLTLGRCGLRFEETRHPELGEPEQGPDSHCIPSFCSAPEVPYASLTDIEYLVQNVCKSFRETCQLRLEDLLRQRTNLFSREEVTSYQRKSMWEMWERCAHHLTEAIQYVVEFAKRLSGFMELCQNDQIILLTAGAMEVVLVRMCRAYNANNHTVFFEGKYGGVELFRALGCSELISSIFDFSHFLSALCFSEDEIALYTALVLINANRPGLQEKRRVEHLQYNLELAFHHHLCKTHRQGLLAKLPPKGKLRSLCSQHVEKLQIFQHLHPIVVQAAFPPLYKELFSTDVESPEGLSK
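Compounds are pin-transferred onto Drosophila Schneider cells expressing a copper-inducible Gal4–ROR gamma transactivation domain fusion. After 1 hr, copper sulfate is added to 700 uM final; luciferase is read 20 hr later.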
S2 tox: reduces viability in counter-screen for ATXN expression inhibitors; actives 0.49% (n = 400,000); S2 cells (HEK-293 line with an ATXN2-luciferase reporter) viability, CellTiter-Fluor protease fluorescence, 24 h; AID 651635; Potency, µM (titrated, usually from 56.7 µM), hits mostly cytotoxic; note: nearly all actives have a fitted effect of over 40% in size
HepG2 tox: HepG2 cytotoxicity, counter-screen for TGF-b inhibitors; HepG2 CAGA-GFP viability, ATP luminescence, 18 h; Potency, µM (top dose mostly 46.1 µM), inactives show at the top dose activity change, negative = cytotoxicity, usual class: cytotoxic; actives 0.76% (n = 410,000)
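HepG2 CAGA-GFP cells (1000/well, DMEM with 1% FBS) received compound, then TGF-beta at 500 pg/mL final, and were incubated 18 hours at 37 degrees C. Viability was read by CellTiter-Glo luminescence. Media-only wells were set as complete cell-killing and DMSO as no toxicity.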
* hit, by the source's call; i = inactive; ? = inconclusive; . = not tested or not shown; [ ] = another dose, or the depositor's remark. Calls come from the whole dose curve; as a rule, active = well fitted curve in the direction sought with a large enough effect; inconclusive = small, poorly fitted or top-dose-only effect, or another doubt; inactive = no such curve, though single readings can be large; an effect the other way counts as inactive or inconclusive. Potency is the fitted concentration of half-maximal effect.

SMILES	TGFb inhibitor	VP16 counter	ATXN2 expr inh	RORgamma inh	S2 tox	HepG2 tox
CC(=O)N1CCc2cc(S(=O)(=O)NCCC(=O)NCCc3ccc(C)cc3)ccc21	-8.8%	3.55µM*	-11.8%	?	i	-0.1%
NNC(=O)c1cc(C2CC2)nc2ccc(Br)cc12	0.0%	-8.2%	-16.7%	-18.5%	i	-3.3%
COc1ccc(Cl)cc1NC(=O)c1cc2nc(-c3ccc4c(c3)OCO4)cc(C(F)(F)F)n2n1	-21.4%	.	3.4%	.	i	-53.1%
O=C(CCN1Cc2ccccc2C1)c1ccc2c(c1)OCCO2	12.6µM*	15.8µM*	?	12.6µM*	.	10µM*
Cc1occc1C(=O)Nc1ccc2c(c1)OCCO2	-26.6%	?	25.6%	8.91µM*	?	-42.4%
Cc1ccc(N2CC(NC(=O)c3cc4ccccc4o3)CC2=O)cc1C (centres undefined)	-1.1%	.	.	.	.	-11.7%
O=C(C[n+]1cccc(Br)c1)c1ccc(I)cc1	-0.6%	.	.	.	.	-14.5%
CCC(CO)Oc1cc(NCc2ccc(Cl)cc2Cl)c2ncn(C(C)C)c2c1 (centres undefined)	20µM*	.	-3.3%	.	?	-72.1%
CC(C)CNC(=O)c1coc(=O)c(Br)c1	14.1µM*	2.8%	.	-18.6%	.	-89.4%
CCC(=O)Nc1cccc(-c2ccc(N3CCCCC3)nn2)c1	-6.3%	2.82µM*	.	2.51µM*	i	-26.9%
O=C(NNC(=S)Nc1ccc(F)cc1)c1ccccc1OC(F)F	-1.3%	1.3%	1.5%	2.82µM*	i	-52.5%
Cc1ccc(-n2[nH]c(C)c(C=Nc3cc(C)ccn3)c2=O)cc1	-4.0%	.	-6.7%	-1.6%[0.365 µM]	i	-76.5%
O=C(Nc1nc2cc3c(cc2s1)OCCO3)c1ccco1	8.1%	6.31µM*	8.91µM*	2.51µM*	?	-63.8%
COc1ccc2c(c1)c(=O)c(S(=O)(=O)c1ccc(Cl)cc1)cn2Cc1cc(C)ccc1C	-4.9%	.	5.6%	.	i	-11.9%
Cc1cc(C)c2nc(NC(=O)c3ccc(OCC4CCCO4)cc3)sc2c1 (centres undefined)	-20.0%	-17.1%	.	1µM*	?	-24.1%
O=C(NCCc1ccccc1)c1ccc(CSc2nc3ccncc3n2Cc2ccccc2)cc1	?	.	-5.5%	.	?	-27.6%
O=C(Nc1ccccc1N1CCOCC1)c1cnccn1	6.1%	4.4%	.	-17.4%	i	-2.7%
Cc1ccc(NC(=S)N2CCN(c3ncccn3)CC2)c(C)c1	-34.6%	?	7.1%	35.5µM*	?	-9.5%
Cc1ccc(C)c(NC(=O)c2cc(S(=O)(=O)N3CCCCCC3)ccc2F)c1	?	.	-6.1%	.	i	-15.5%
O=C(Cc1csc(Nc2nc(=S)[nH]c3ccccc23)n1)N1CCN(c2cccc(Cl)c2)CC1	4.0%	5.01µM*	-32.7%	1µM*	.	-21.7%
CCOc1ccc(C(=O)NC(=S)Nc2ccccn2)cc1[N+](=O)[O-]	20.6%	?	14.8%	0.708µM*	i	34.9%
Cc1noc(/C=C/c2ccccc2F)c1S(=O)(=O)N1CCC(C(=O)Nc2ccc(C#N)cc2)CC1	4.47µM*	.	.	.	.	-43.5%
COc1ccc2c(c1)O[C@@H](c1cccc(C(F)(F)F)c1)[C@H](OC(=O)NS(=O)(=O)c1ccc(F)cc1)C2=O	.	6.5%	.	18.6%	.	.
COC(=O)[C@@H](NC(=O)C1CCCN(c2nc(C)c3ccc(C)cc3n2)C1)C(C)C (some centres undefined)	.	.	.	.	i	.
CCOc1ccccc1CNS(=O)(=O)c1ccc2[nH]c(=O)ccc2c1	4.1%	.	7.6%	.	i	-3.9%
SMILES	TGFb inhibitor	VP16 counter	ATXN2 expr inh	RORgamma inh	S2 tox	HepG2 tox
Cc1ccc2onc(CNC(=O)NCc3ccc(Cl)cc3)c2c1	-18.4%	.	-17.7%	.	?	-43.0%
CCOC(=O)[C@@H]1[C@H]2COc3cc(OC)ccc3[C@@H]2N2C(=O)N(c3ccc(C)cc3)C(=O)[C@@]12C	8.9%	0.6%	-21.0%	5.01µM*	?	-24.1%
COc1ccc(Cl)cc1NC(=O)CSc1nc2c(oc3ccccc32)c(=O)n1Cc1ccco1	?	.	-6.0%	.	i	-11.4%
COc1ccccc1-c1noc(-c2ccncc2)n1	-8.1%	0.4%	43.2%	16.2%	i	-18.5%
NS(=O)(=O)c1ccc(S(=O)(=O)N2CCN(C3CCCC3)CC2)cc1	7.1%	-1.4%	4.7%	1.5%	i	6.4%
CC[N+](CC)(CC)CCOC(=O)C(C1CCCC1)C1CCCC1	.	.	-6.1%	.	i	.
O=C(CCN1C(=O)/C(=C\c2ccccc2F)SC1=S)N1CCCCC1	-2.6%	-6.8%	?	?	20µM*	4.7%
COC(=O)C1C[C@@H]2C3=C(C(=O)[C@@](C)(NC(=O)c4ccccc4)C3[C@H](C(=O)OC)C1)[C@H](C)n1c(=O)n(-c3ccccc3)c(=O)n12 (some centres undefined)	-6.9%	3.1%	.	23.2%	.	-4.5%
CCCNC(=S)Nc1ccc(Br)cc1	?	?	8.1%	11.2µM*	i	10.8%
CC1CC2=C(NC(=S)NC2c2ccccc2F)/C(=C/c2ccccc2F)C1 (centres undefined)	?	6.31µM*	5.3%	2.82µM*	i	-0.1%
Cc1ccc(OCC(O)Cn2c(=N)n(Cc3ccccc3)c3ccccc32)cc1 (centres undefined)	?	-7.8%	?	-39.8%	?	12.6µM*
O=C(c1ccc(NC(=S)NCc2ccco2)cc1)N1CCCCC1	2.8%	16.0%	-15.5%	25.5%	i	4.9%
CCN(CC)C(=S)Nc1ccc(OC(F)F)cc1	-0.1%	-3.3%	3.1%	-11.4%	i	-21.3%
O=c1c2cc(N3CCOCC3)ccc2[nH]c(=S)n1Cc1ccco1	0.9%	?	35.8%	14.1µM*	i	2.6%
Cc1oc2c(C)c(O)ccc2c(=O)c1-c1cnn(-c2ccccc2)c1	?	?	-6.3%	-42.3%	i	-72.8%
COc1ccc(N=N/C(=C\O)C(=O)c2cccs2)cc1	?	?	?	35.1%	?	-20.1%
COc1cc(C)c2ccccc2n1	-2.6%	.	.	.	.	12.0%
Nc1c(C(O)(C(F)(F)F)C(F)(F)F)cc(C(O)(C(F)(F)F)C(F)(F)F)c2ccccc12	11.2µM*	?	?	?	?	17.8µM*
CCOc1cc(C2C(C(=O)Nc3ccccc3)=C(C)Nc3ncnn32)cc(Br)c1O (centres undefined)	2.7%	.	11.6%	.	i	3.5%
CCNc1ncc2nc(-c3ccc(OC)cc3)c(=O)n(-c3ccc(OC)cc3)c2n1	.	-2.9%	.	-31.5%	.	.
N=c1n(Cc2ccccc2)c2ccccc2n1CC(O)COc1ccc(Cl)cc1Cl (centres undefined)	?	?	-15.7%[11.3 µM]	?	.	11.2µM*
